BioA inh – BioA (M. tuberculosis) enzyme inhibition. inhibition, % at 9.99 µM. purified M. tuberculosis BioA enzyme, plate reader. 360,000 compounds, 0.096% hits. AID 602481; in the data active = inhibition above about 40%
FadD28 FP inh – inhibitors of Mycobacterium tuberculosis FadD28 bisubstrate binding; FadD28 bisubstrate probe binding, fluorescence polarization; inhibition, % at 12.5 µM; 360,000 compounds, 0.22% hits; in the data active = inhibition above about 8.5%, passing the limit was not always enough
GDH-TPI inh – GDH-TPI coupled enzyme inhibition counter-screen | GDH-TPI coupled enzyme counterscreen, NADH absorbance | inhibition, % at 4.8 µM | 360,000 compounds, 1.2% hits; in the data active = inhibition above about 30%;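 note: 0% = DMSO wells and 100% = wells lacking the enzyme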
FBA Mtb inh – inhibits M. tuberculosis FBA enzyme; purified M. tuberculosis FBA, fluorescence read-out; inhibition, % at 1 µM; 360,000 compounds, 2.3% hits; AID 588726; in the data active = inhibition above about 27%;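 note: 0% = vehicle and 100% = reference inhibitor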
Target sequence (P9WQA3 whole entry, looked up): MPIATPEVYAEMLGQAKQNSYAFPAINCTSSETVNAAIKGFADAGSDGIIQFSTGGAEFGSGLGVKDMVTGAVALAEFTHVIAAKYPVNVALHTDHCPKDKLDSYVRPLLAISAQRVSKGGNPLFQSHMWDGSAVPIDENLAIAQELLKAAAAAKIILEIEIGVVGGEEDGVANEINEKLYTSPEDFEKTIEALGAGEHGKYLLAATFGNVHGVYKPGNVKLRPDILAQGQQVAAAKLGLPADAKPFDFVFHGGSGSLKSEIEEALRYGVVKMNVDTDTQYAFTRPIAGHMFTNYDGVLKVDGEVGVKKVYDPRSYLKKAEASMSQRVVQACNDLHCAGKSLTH
Mtb hypoxia rep – Mtb hypoxia fluorescent reporter inhibition; 300,000 compounds, 0.1% hits; M. tuberculosis hypoxia-regulated fluorescent reporter, fluorescence; fluorescence inhibition, % (concentration not given with the values); in the data active = fluorescence inhibition mostly above about 23%, no sharp cut-off; inactive = mostly below about 17%
* = called active by the depositor. Most compounds without a hit are left out; they make up all but 2.9% or so of the library.

Results for CCc1cc(=O)oc2c(C)c(OCC(=O)NCCCn3ccnc3)ccc12 ?
BioA inh: 0; FadD28 FP inh: -5; GDH-TPI inh: 12; FBA Mtb inh: 13; Mtb hypoxia rep: 14

What do the screens show for `CCCOc1ccc(C(=O)c2nc3c(n2O)CCCCC3)cc1`?
BioA inh: 0; FadD28 FP inh: -2; GDH-TPI inh: 31*; FBA Mtb inh: -1; Mtb hypoxia rep: 3

Results for C[C@H](CO)N1C[C@H](C)[C@@H](CN(C)C(=O)NC2CCCCC2)Oc2ccc(NS(C)(=O)=O)cc2CC1=O ?
BioA inh: -1

What do the screens show for `Cc1cc(/C=C(\C#N)C(=O)O)c(C)n1-c1ccc(Br)cc1`?
BioA inh: -6; FadD28 FP inh: -6; GDH-TPI inh: 32*; FBA Mtb inh: 0; Mtb hypoxia rep: -3

Results for CCOCCC(=O)Nc1ccc2c(c1)c(=O)n(C)n2-c1ccccc1F ?
BioA inh: 26; FadD28 FP inh: -4; GDH-TPI inh: 12; FBA Mtb inh: 181*

Results for C=CCn1c(CC(=O)OC)csc1=Nc1ccc(C(C)=O)cc1 ?
BioA inh: 18; FadD28 FP inh: 1; GDH-TPI inh: 31*; FBA Mtb inh: 4; Mtb hypoxia rep: 10

What do the screens show for `CCN(CC)CCCNC(=O)c1cc2c(=O)n(C)c3ccccc3c2n1C`?
BioA inh: -4; FadD28 FP inh: -1; GDH-TPI inh: 17; FBA Mtb inh: 20

How did Cc1cccc(S(=O)(=O)c2c(N)n(/N=C/c3ccccc3)c3nc4ccccc4nc23)c1 do in these assays?
BioA inh: -1; FadD28 FP inh: -1; GDH-TPI inh: 7; FBA Mtb inh: -2

Results for C[C@@H]1CN([C@H](C)CO)C(=O)c2cc(NC(=O)Nc3ccc(C(F)(F)F)cc3)ccc2O[C@H]1CN(C)C ?
BioA inh: 5

What do the screens show for `O=C(c1ccc2c3c(cccc13)CC2)C1CCCN(C(=O)c2cc[n+]([O-])cc2)C1` (stereo not drawn)?
FadD28 FP inh: -1; GDH-TPI inh: 6; FBA Mtb inh: 19; Mtb hypoxia rep: 7

What do the screens show for `COc1ccccc1C=NNC(=O)C(=O)NN=Cc1ccccc1OC`?
BioA inh: 0; FadD28 FP inh: -3; GDH-TPI inh: 34*; FBA Mtb inh: 3; Mtb hypoxia rep: 8

What do the screens show for `O=C(NN=C/C=C\c1ccco1)c1cccs1`?
Mtb hypoxia rep: -1

How did Nc1nonc1-n1nnc(C(=O)N/N=C/c2cccs2)c1-c1ccc2c(c1)OCO2 do in these assays?
BioA inh: -5; FadD28 FP inh: -1; GDH-TPI inh: 39*; FBA Mtb inh: 2

How did CCOC(=O)Nc1ccc2c(CN3C(=O)NC4(CCCC4)C3=O)cc(=O)oc2c1 do in these assays?
BioA inh: 0; FadD28 FP inh: -3; GDH-TPI inh: 23; FBA Mtb inh: active; Mtb hypoxia rep: 0

Results for C[C@H]1CN([C@@H](C)CO)C(=O)c2cc(NC(=O)Cn3cnnn3)ccc2O[C@H]1CN(C)CC1CCCCC1 ?
BioA inh: 0

Results for CCOC(=O)c1c(NN=Cc2cccnc2)n[nH]c1C ?
Mtb hypoxia rep: 6

Results for O=C(C[C@@H]1CC[C@@H](NC(=O)NC2CCCCC2)[C@H](CO)O1)NCc1ccccc1 ?
BioA inh: 0

What do the screens show for `CC1=CN2C(=NC(=O)CC2(C)C(=O)N(CC(=O)NC2CCCC2)c2ccccc2C)C=C1` (stereo not drawn)?
FadD28 FP inh: -5; GDH-TPI inh: -4; FBA Mtb inh: 147*; Mtb hypoxia rep: 9

How did CC(C)NC(=O)N(C)C[C@H]1Oc2cc(C#CC3CC3)ccc2S(=O)(=O)N([C@@H](C)CO)C[C@@H]1C do in these assays?
BioA inh: -1

What do the screens show for `Cc1c(C(=O)N2CCN(S(=O)(=O)c3ccc(F)cc3)CC2)oc2ccccc12`?
BioA inh: 1; FadD28 FP inh: -3; GDH-TPI inh: -3; FBA Mtb inh: -2; Mtb hypoxia rep: 39*

How did CC1(C)CC(=O)C2=C(C1)c1c(ccc3ccccc13)NC2c1ccc(C(=O)O)cc1 (stereo not drawn) do in these assays?
BioA inh: 1; FadD28 FP inh: -2; GDH-TPI inh: 6; FBA Mtb inh: active; Mtb hypoxia rep: 2

How did CC1=NN(c2cccc(C(=O)O)c2)C(=O)/C1=C\C=C\c1ccco1 do in these assays?
BioA inh: -1; FadD28 FP inh: 11*; GDH-TPI inh: 3; FBA Mtb inh: -12; Mtb hypoxia rep: -4

How did COc1ccc(-n2c(/C=C/c3ccc(O)cc3)nc3ccccc3c2=O)cc1 do in these assays?
BioA inh: 2; FadD28 FP inh: 1; GDH-TPI inh: 57*; FBA Mtb inh: 1; Mtb hypoxia rep: 11

How did COc1ccc(-c2nc(-c3cccs3)c(-c3cccs3)[nH]2)cc1O do in these assays?
BioA inh: 2; FadD28 FP inh: 11*; GDH-TPI inh: 15; FBA Mtb inh: 17

How did Nc1ccc(Oc2ccc([N+](=O)[O-])cc2[N+](=O)[O-])cc1 do in these assays?
BioA inh: -2; FadD28 FP inh: 0; GDH-TPI inh: 33*; FBA Mtb inh: 3; Mtb hypoxia rep: 3

How did CO[C@@H]1CN(C)C(=O)c2cc(NC(=O)NC(C)C)ccc2OC[C@@H](C)N(C(=O)C2CCC2)C[C@@H]1C do in these assays?
BioA inh: 0

What do the screens show for `Cc1cnc(C(=O)NC(C)CCc2ccccc2)cn1` (stereo not drawn)?
FadD28 FP inh: -4; GDH-TPI inh: -2; FBA Mtb inh: -3; Mtb hypoxia rep: 38*

How did CCN(CC)C1=CC(=[N+]2CCCC2)CC(C)(C)C1 do in these assays?
BioA inh: -2; FadD28 FP inh: -1; GDH-TPI inh: 43*; FBA Mtb inh: -5; Mtb hypoxia rep: 9

What do the screens show for `N#C/C(=N/Nc1ccccc1F)C(=N)N1CCOCC1`?
BioA inh: -1; FadD28 FP inh: 0; GDH-TPI inh: 32*; FBA Mtb inh: -1

How did C[C@@H]1CN([C@H](C)CO)C(=O)c2cccc(NS(=O)(=O)c3ccc(F)cc3)c2O[C@H]1CN(C)C(=O)Nc1ccc(F)cc1 do in these assays?
BioA inh: -2

How did NS(=O)(=O)c1ccc(N2N=C(c3ccccc3)CC2c2ccccc2Br)cc1 (stereo not drawn) do in these assays?
BioA inh: 1; FadD28 FP inh: -2; GDH-TPI inh: 21; FBA Mtb inh: active; Mtb hypoxia rep: -6

How did Nc1nc(-c2ccccc2)c(-c2ccccc2)o1 do in these assays?
BioA inh: -1; FadD28 FP inh: 0; GDH-TPI inh: -3; FBA Mtb inh: 5

What do the screens show for `Cc1c(C(=O)N2CCC(C)CC2)sc2ncnc(N(C)c3ccccc3)c12`?
FadD28 FP inh: 0; GDH-TPI inh: 35*; FBA Mtb inh: 0; Mtb hypoxia rep: 15

How did CCN(CC)N=Nc1[nH]nc2nc(C)cc(C)c12 do in these assays?
BioA inh: 0; FadD28 FP inh: 1; GDH-TPI inh: 32*; FBA Mtb inh: -9; Mtb hypoxia rep: 12
